# From PubChem BioAssay (EPA / NIEHS)
# The source made the active and inactive calls. How the source made its calls: active means hit-call score of the fitted dose curve at least 0.9, where 1 is the maximum; inactive means score below 0.9.
# Assay: Tanguay_ZF_120hpf_ANY: Oregon State University Tanguay Lab 120 Hour Post-fertilization zebrafish Assay for Any Mortality and Malformation (AID 2284404)
# Procedure: Tanguay_ZF_120hpf is a whole embryo, multiplexed endpoint assay using zebrafish larvae exposed for 120 hours post fertilization on a 96-well plate.Tanguay_ZF_120hpf_ANY is one of one assay component(s) measured or calculated from the Tanguay_ZF_120hpf assay. It is designed to make measurements of developmental malformations and mortality as detected with brightfield microscopy and combines scoring from 13 other assay components measuring more specific morphologies.Data from the assay component Tanguay_ZF_120hpf_ANY was analyzed into 1 assay endpoints. This assay endpoint, Tanguay_ZF_120hpf_ANY, was analyzed in the positive analysis fitting direction relative to DMSO as the negative control and baseline of activity. Using a type of morphology reporter, gain-of-signal activity can be used to understand changes in developmentals as they relate to the whole embryo. To generalize the intended target to other relatable targets, this assay endpoint is annotated to the zebrafish development intended target family, where the subfamily is embryonic morphogenesis and mortality.
# Zebrafish husbandry: Tropical 5D wild-type adult zebrafish were housed in at an approximate density of 1000 per 100 gallon tank at the Sinnhuber Aquatic Research Laboratory, Oregon State University, Corvallis, OR. Each tank was kept at standard laboratory conditions of 28C on a 14-h light/10-h dark photoperiod in fish water consisting of reverse osmosis water supplemented with a commercially available salt (Instant Ocean). Spawning funnels were placed into the tanks the night prior, and embryos were collected and staged. To increase bioavailability, the chorion was enzymatically removed using pronase (63.6mg/ml, >/= 3.5U/mg, Sigma-Aldrich: P5147) at 4 hours post fertilization (hpf) using a custom automated dechorionator.Chemical exposures: Six hpf dechorionated embryos were placed 1 embryo per well in a 96-well plate prefilled with 90 ul of EM using automated embryo placement systems (AEPS). Ten microliters of each row of dilution plate 2 was added to 2 exposure plates. The final DMSO concentration used was 0.64% (vol/vol). Thirty-two embryos were also exposed to 5uM trimethyltin chloride (positive control). Plates were sealed to prevent evaporation and foil covered to reduce light exposure and kept in a 28C incubator. Embryos were statically exposed until 120 hpf. At 24 hpf, embryos were assessed for photomotor response using a custom photomotor response analysis tool (PRAT) and for developmental toxicity endpoints (MO24: mortality at 24 hpf, DP: developmental progression, SM: spontaneous movement, and NC: notochord distortion). At 120 hpf, locomotor activity was measured using Viewpoint Zebralab and assessed for 13 endpoints. Zebrafish acquisition and analysis program (ZAAP), a custom program designed to inventory, acquire, and manage zebrafish data, was used to collect developmental endpoints as either present or absent (i.e., binary responses were recorded). If mortality occurred for an embryo (at either 24 or 120 hpf), the non-mortality endpoints were not measured.
SMILES,outcome,AC50
FC(F)(F)C(F)(F)C(F)(F)C(F)(F)C(F)(F)C(F)(F)C(F)(F)CCI,inactive,–
NC(O)(C(F)(F)F)C(F)(F)F,inactive,–
NC(=O)C(F)(F)C(F)(F)C(F)(F)C(F)(F)C(F)(F)C(F)(F)C(F)(F)F,–,43.4 µM (active)
OCC(O)CC(F)(F)C(F)(F)C(F)(F)C(F)(F)C(F)(F)C(F)(F)C(F)(F)C(F)(F)F (configuration not stated),–,5.14 µM (active)
OCCCCC(F)(F)C(F)(F)C(F)(F)C(F)(F)F,inactive,–
COC(F)(C(F)F)C(F)(F)F (configuration not stated),inactive,–
C=CC(=O)OCC(F)(F)C(F)(F)C(F)(F)C(F)(F)C(F)(F)C(F)(F)C(F)(F)C(F)F,inactive,–
OC(O)C(F)(F)C(F)(F)F,inactive,–
O=C(O)C(F)(F)C(F)(F)C(F)(F)OC(F)(F)F,inactive,–
O=S(=O)(Cl)C(F)(F)C(F)(F)C(F)(F)C(F)(F)C(F)(F)C(F)(F)C(F)(F)C(F)(F)F,inactive,–
OCC(O)CC(F)(F)C(F)(F)C(F)(F)C(F)(F)F (configuration not stated),inactive,–
O=C(O)CCC(F)(F)C(F)(F)C(F)(F)F,inactive,–
FC(F)(F)C(F)(F)C(F)(F)CC1CO1 (configuration not stated),inactive,–
C=CC(=O)OCC(F)(F)C(F)(F)C(F)(F)COC(=O)C=C,–,5.92 µM (active)
O=C(F)C1(F)C(F)(F)C(F)(F)C(F)(F)C(F)(F)C1(F)F,inactive,–
NC(=O)C(F)(F)C(F)(F)C(F)(F)F,inactive,–
O=S(=O)(O)CCC(F)(F)C(F)(F)C(F)(F)C(F)(F)F,inactive,–
CNS(=O)(=O)C(F)(F)C(F)(F)C(F)(F)C(F)(F)C(F)(F)C(F)(F)C(F)(F)C(F)(F)F,–,55.5 µM (active)
FC(F)(F)C(F)(F)C(F)(F)C(F)(F)C(F)(F)C(F)(F)CC[Si](Cl)(Cl)Cl,inactive,–

SMILES,outcome,AC50
O=S(=O)(OCC(F)(F)F)C(F)(F)C(F)(F)C(F)(F)C(F)(F)F,inactive,–
C[Si](Cl)(Cl)CCC(F)(F)C(F)(F)C(F)(F)C(F)(F)C(F)(F)C(F)(F)F,inactive,–
CCOC(=O)CC(=O)C(F)(F)C(F)(F)F,inactive,–
OCC(F)(F)C(F)(F)C(F)(F)C(F)(F)C(F)(F)C(F)(F)C(F)(F)C(F)(F)CO,–,16.7 µM (active)
O=C(O)C(F)(F)C(F)(F)C(F)(F)C(=O)O,inactive,–
NS(=O)(=O)C(F)(F)C(F)(F)C(F)(F)C(F)(F)C(F)(F)C(F)(F)F,–,10.6 µM (active)
O=S(=O)(O)CCC(F)(F)C(F)(F)C(F)(F)C(F)(F)C(F)(F)C(F)(F)C(F)(F)C(F)(F)F,–,74.4 µM (active)
OCCCC(F)(F)C(F)(F)C(F)(F)C(F)(F)C(F)(F)C(F)(F)C(F)(F)C(F)(F)F,inactive,–
OCC(F)(F)C(F)(F)C(F)(F)C(F)(F)C(F)(F)C(F)(F)CO,inactive,–
CN(C(=O)C(F)(F)C(F)(F)C(F)(F)F)[Si](C)(C)C,inactive,–
CCN(CCO)S(=O)(=O)C(F)(F)C(F)(F)C(F)(F)C(F)(F)C(F)(F)C(F)(F)C(F)(F)C(F)(F)F,inactive,–
NC(=O)C(F)(F)C(F)(F)C(F)(F)C(F)F,inactive,–
OCC(F)(F)C(F)(F)C(F)(F)CO,inactive,–
O=C(O)C(F)(F)C(F)(F)C(F)(F)OC(F)(C(F)(F)F)C(F)(F)F,inactive,–
CO[Si](C)(CCC(F)(F)C(F)(F)C(F)(F)C(F)(F)C(F)(F)C(F)(F)F)OC,inactive,–
C=CC(=O)OCCC(F)(F)C(F)(F)C(F)(F)C(F)(F)F,inactive,–
O=C(O)CCC(F)(F)C(F)(F)C(F)(F)C(F)(F)C(F)(F)C(F)(F)C(F)(F)F,inactive,–
NC(=O)C(F)(F)C(F)(F)C(F)(F)C(F)(F)C(N)=O,inactive,–
